Source: the supplement of paper PMC10849652
About 7,900 targets were measured; listed, in parts, are those with a hit and a random draw of the rest. About 0.6% of all pairs of compound and target were hits.

Key:
Test in all cases: log2 fold change, soluble protein after heating vs DMSO (PISA); higher = thermal stabilisation; K562 cells, 10 uM, 30 min; active = over 0.2 and 3.5 SD of the protein, either way, in both replicates (recomputed)
[1] = compound: CC1=C(C=C(C=C1)NC(=O)C2=CC(=CC=C2)C(C)(C)C#N)NC3=CC4=C(C=C3)N=CN(C4=O)C
Procedure, shortened: (§1)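 K562 cells (2×10^6 cells/mL) were treated with 10 μM compound for 30 min, and aliquots were heated for 3 min over 48°C-58°C. Pooled aliquots were extracted in PBS with 0.5% NP-40 at 4°C, and the supernatant after 21,000xg for 90 min was measured by TMTpro 16plex LC-MS/MS with channel sums equalised. Reported thermal stability, relative to control samples and from duplicates, is a log2 fold change.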

[2] = compound: CC1=C(C=C(C=C1)NC(=O)C2=CC(=CC=C2)N(C)C)NC(=O)C3=CC=C(C=C3)O
Procedure, shortened: as §1

[3] = compound: CC1=CC=C(C=C1)SC2=C3C=C(SC3=CN=C2)C(=O)N
Procedure, shortened: as §1

[4] = compound: CC1=NC(=CC=C1)C2=C(N=C(N2)C(C)(C)C)C3=CC4=NC=CN=C4C=C3
Procedure, shortened: as §1

Nexturastat A = compound: CCCCN(Cc1ccc(C(=O)NO)cc1)C(=O)Nc1ccccc1 [Nexturastat A]
Procedure, shortened: as §1

vemurafenib = compound: CCCS(=O)(=O)Nc1ccc(F)c(C(=O)c2c[nH]c3ncc(-c4ccc(Cl)cc4)cc23)c1F [vemurafenib]
Procedure, shortened: as §1

[5] = compound: CCCS(=O)(=O)Nc1ccc(F)c(C(=O)c2c[nH]c3ncc(Cl)cc23)c1F
Procedure, shortened: as §1

[6] = compound: CCCc1cc(C)[nH]c(=O)c1CNC(=O)c1cc(-c2ccnc(N3CCN(C)CC3)c2)cc2c1cnn2C(C)C
Procedure, shortened: as §1

givinostat = compound: CCN(CC)Cc1ccc2cc(COC(=O)Nc3ccc(C(=O)NO)cc3)ccc2c1 [givinostat]
Procedure, shortened: as §1

barasertib = compound: CCN(CCCOc1ccc2c(Nc3cc(CC(=O)Nc4cccc(F)c4)[nH]n3)ncnc2c1)CCOP(=O)(O)O [barasertib]
Procedure, shortened: as §1

Measured: log2 fold change

CDC37L1 (UniProt Q7L3B6)
UniProt Q7L3B6, sequence (Q7L3B6 whole entry, looked up): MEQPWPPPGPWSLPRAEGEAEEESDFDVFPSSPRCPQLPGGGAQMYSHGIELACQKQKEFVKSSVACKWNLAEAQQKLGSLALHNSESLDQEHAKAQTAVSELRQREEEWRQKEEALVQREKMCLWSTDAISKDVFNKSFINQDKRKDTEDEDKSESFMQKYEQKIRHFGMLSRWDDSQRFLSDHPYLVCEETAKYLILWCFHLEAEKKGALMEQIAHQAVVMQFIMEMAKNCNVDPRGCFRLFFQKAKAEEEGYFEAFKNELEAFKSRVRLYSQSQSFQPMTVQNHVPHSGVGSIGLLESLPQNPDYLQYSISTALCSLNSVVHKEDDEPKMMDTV
inactive: [1] 0.035 | [2] 0.001 | [3] -0.054 | [4] -0.021 | Nexturastat A -0.028 | vemurafenib -0.008 | [5] 0.019 | [6] 0.063 | givinostat 0.044 | barasertib 0.063

CASP9 (UniProt P55211)
UniProt P55211, sequence (P55211 whole entry, looked up): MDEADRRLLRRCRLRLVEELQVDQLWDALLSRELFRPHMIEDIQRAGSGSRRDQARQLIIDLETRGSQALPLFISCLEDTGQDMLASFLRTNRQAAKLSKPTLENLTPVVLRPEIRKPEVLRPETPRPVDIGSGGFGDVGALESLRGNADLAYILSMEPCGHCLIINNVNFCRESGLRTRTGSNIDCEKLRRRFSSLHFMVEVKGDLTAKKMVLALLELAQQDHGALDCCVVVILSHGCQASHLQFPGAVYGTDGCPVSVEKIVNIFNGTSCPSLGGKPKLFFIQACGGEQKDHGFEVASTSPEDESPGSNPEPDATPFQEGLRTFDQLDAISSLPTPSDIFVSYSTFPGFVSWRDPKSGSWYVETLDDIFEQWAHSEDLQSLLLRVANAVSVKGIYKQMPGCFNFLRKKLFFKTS
inactive: [1] 0.103 | [2] -0.091 | [3] 0.032 | [4] 0.021 | Nexturastat A 0.045 | vemurafenib 0.107 | [5] 0.111

CNOT1 (UniProt A5YKK6)
inactive: [1] 0.016 | [2] -0.007 | [3] -0.027 | [4] 0.014 | Nexturastat A 0.062 | vemurafenib 0.044 | [5] 0.046 | [6] 0.013 | givinostat 0.044 | barasertib 0.044

CTBS (UniProt Q01459)
UniProt Q01459, sequence (Q01459 whole entry, looked up): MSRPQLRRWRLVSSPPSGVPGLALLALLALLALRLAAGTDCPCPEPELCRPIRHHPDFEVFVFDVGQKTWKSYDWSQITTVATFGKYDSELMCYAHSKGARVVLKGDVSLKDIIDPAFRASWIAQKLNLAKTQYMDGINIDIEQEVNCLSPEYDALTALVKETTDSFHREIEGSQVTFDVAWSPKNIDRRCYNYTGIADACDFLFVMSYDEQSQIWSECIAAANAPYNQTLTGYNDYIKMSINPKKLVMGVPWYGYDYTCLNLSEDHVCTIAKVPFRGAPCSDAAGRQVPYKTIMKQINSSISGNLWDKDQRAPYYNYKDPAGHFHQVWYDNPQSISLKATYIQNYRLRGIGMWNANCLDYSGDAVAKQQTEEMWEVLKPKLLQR
inactive: [1] 0.206 | [2] 0.014 | [3] -0.026 | [4] -0.065 | Nexturastat A 0.043 | vemurafenib 0.093 | [5] -0.017 | [6] 0.017 | givinostat 0.039 | barasertib 0.03

CDK12 (UniProt Q9NYV4)
inactive: [1] 0.049 | [2] -0.001 | [3] -0.079 | [4] -0.077 | Nexturastat A 0.278 | vemurafenib -0.047 | [5] -0.002 | [6] 0.104 | givinostat 0.026 | barasertib -0.083

C1D (UniProt Q13901)
UniProt Q13901, sequence (Q13901 whole entry, looked up): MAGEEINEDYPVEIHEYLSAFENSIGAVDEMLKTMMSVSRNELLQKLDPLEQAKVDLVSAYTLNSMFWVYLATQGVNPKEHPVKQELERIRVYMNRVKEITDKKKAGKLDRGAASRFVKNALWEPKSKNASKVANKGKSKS
inactive: [1] 0.058 | [2] 0.002 | [3] -0.015 | [4] -0.045 | Nexturastat A -0.053 | vemurafenib -0.046 | [5] -0.175 | [6] -0.019 | givinostat -0.002 | barasertib 0.104

CD55 isoform 7 (UniProt P08174)
UniProt P08174, sequence (P08174 whole entry, looked up): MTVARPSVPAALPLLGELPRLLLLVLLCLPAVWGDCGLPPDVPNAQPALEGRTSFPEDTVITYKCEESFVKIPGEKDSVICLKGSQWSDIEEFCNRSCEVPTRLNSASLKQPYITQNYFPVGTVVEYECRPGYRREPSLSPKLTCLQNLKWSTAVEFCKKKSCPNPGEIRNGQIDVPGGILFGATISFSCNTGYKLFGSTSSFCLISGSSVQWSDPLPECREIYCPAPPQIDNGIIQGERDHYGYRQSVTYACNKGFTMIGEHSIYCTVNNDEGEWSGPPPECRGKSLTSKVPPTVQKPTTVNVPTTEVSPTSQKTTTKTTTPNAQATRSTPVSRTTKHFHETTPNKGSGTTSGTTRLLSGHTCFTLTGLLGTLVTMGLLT
inactive: [1] 0.037 | [2] -0.006 | [3] 0.021 | [4] 0.049 | Nexturastat A 0.072 | vemurafenib -0.031 | [5] -0.053 | [6] 0.088 | givinostat 0 | barasertib -0.057

CPD (UniProt O75976)
inactive: [1] -0.017 | [2] 0 | [3] -0.01 | [4] -0.016 | Nexturastat A -0.001 | vemurafenib -0.017 | [5] -0.021 | [6] -0.062 | givinostat 0.016 | barasertib 0.011

CDCA2 (UniProt Q69YH5)
active: Nexturastat A 0.638
inactive: [1] -0.134 | [2] 0.033 | [3] -0.047 | [4] -0.299 | vemurafenib -0.009 | [5] -0.043 | [6] -0.027 | givinostat 0.382

CBX1 (UniProt P83916)
inactive: [1] 0.049 | [2] -0.005 | [3] 0.04 | Nexturastat A -0.026 | vemurafenib 0.07 | [5] 0.057 | [6] -0.011 | givinostat -0.042 | barasertib -0.009
active: [4] 0.318

CNN2 (UniProt Q99439)
UniProt Q99439, sequence (Q99439 whole entry, looked up): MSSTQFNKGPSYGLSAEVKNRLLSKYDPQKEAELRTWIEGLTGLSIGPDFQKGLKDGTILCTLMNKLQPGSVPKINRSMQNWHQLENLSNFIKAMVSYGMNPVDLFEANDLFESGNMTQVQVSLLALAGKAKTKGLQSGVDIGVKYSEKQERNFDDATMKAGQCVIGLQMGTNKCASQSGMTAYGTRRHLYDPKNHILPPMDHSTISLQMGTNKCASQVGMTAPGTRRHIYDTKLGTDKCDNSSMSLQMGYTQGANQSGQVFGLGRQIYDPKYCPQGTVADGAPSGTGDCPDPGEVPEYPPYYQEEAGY
inactive: [1] 0.034 | [2] -0.037 | [3] 0.035 | [4] 0.023 | Nexturastat A -0.042 | vemurafenib 0.085 | [5] 0.073 | [6] 0.003 | givinostat 0.063 | barasertib 0.077

CSNK1A1 (UniProt P48729)
UniProt P48729, sequence (P48729 whole entry, looked up): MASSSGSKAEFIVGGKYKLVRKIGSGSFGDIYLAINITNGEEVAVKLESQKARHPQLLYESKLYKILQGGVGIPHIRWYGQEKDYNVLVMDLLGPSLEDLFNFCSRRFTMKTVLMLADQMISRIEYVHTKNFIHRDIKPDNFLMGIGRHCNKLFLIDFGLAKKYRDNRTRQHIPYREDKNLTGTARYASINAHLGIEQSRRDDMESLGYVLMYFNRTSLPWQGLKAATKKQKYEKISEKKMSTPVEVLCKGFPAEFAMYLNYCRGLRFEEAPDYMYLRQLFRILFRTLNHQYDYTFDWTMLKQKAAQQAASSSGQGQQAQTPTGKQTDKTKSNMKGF
inactive: [1] -0.021 | [2] 0.03 | [3] -0.006 | [4] -0.12 | Nexturastat A 0.028 | vemurafenib -0.006 | [5] 0 | [6] 0.031 | givinostat 0.037 | barasertib 0

CDC26 (UniProt Q8NHZ8)
UniProt Q8NHZ8, sequence (Q8NHZ8 whole entry, looked up): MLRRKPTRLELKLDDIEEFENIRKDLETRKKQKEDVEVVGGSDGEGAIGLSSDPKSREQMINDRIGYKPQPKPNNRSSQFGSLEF
inactive: [1] -0.026 | [2] 0.029 | [3] -0.025 | [4] 0.021 | Nexturastat A 0.067 | [5] -0.048 | [6] 0.056 | givinostat 0.056 | barasertib 0.007
active: vemurafenib 0.534

CA1 (UniProt P00915)
UniProt P00915, sequence (P00915 whole entry, looked up): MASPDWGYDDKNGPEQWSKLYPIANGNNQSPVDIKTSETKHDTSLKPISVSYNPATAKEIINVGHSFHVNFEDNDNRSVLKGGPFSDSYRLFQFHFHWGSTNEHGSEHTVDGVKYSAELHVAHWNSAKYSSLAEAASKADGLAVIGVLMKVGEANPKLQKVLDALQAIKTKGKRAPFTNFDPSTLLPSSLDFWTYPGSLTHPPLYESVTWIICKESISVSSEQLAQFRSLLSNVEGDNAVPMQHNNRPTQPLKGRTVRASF
inactive: [1] -0.028 | [2] -0.008 | [3] 0.03 | [4] 0.014 | Nexturastat A -0.051 | vemurafenib 0.048 | [5] 0.016 | [6] -0.039 | givinostat -0.021 | barasertib 0.008

CASC3 (UniProt O15234)
inactive: [1] 0.043 | [2] -0.003 | [3] 0.009 | [4] -0.027 | Nexturastat A -0.004 | vemurafenib -0.156 | [5] -0.061 | [6] -0.065 | givinostat -0.045 | barasertib 0.043

CSNK1D (UniProt P48730)
UniProt P48730, sequence (P48730 whole entry, looked up): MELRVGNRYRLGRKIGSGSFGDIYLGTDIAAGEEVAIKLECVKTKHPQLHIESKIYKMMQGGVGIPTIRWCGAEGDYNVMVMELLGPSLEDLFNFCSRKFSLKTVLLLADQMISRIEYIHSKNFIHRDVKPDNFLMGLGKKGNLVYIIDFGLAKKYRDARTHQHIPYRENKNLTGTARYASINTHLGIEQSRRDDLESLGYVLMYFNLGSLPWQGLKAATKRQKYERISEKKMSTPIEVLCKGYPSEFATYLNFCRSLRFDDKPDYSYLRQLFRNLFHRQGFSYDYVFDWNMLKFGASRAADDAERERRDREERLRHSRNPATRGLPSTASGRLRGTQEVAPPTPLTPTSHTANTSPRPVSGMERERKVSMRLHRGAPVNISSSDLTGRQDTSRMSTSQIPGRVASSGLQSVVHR
inactive: [1] -0.001 | [2] 0.003 | [3] -0.033 | [4] -0.018 | Nexturastat A 0.117 | vemurafenib 0.081 | [5] -0.047 | [6] 0.015 | givinostat -0.254 | barasertib -0.032

C4orf33 (UniProt Q8N1A6)
inactive: [1] -0.101 | [2] 0.04 | [3] 0.049 | [4] -0.049 | Nexturastat A 0.018 | vemurafenib -0.01 | [5] -0.082 | [6] 0.07 | givinostat 0.055 | barasertib 0.03

CCNH (UniProt P51946)
UniProt P51946, sequence (P51946 whole entry, looked up): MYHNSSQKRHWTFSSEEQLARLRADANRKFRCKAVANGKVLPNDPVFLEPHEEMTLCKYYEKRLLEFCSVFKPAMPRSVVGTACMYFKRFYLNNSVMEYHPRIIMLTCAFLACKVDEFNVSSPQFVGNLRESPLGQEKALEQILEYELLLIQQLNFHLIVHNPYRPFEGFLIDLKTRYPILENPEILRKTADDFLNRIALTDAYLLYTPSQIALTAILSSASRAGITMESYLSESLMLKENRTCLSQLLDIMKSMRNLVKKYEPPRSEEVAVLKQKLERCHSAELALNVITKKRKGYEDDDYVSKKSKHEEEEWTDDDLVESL
inactive: [1] -0.023 | [2] 0.007 | [3] -0.015 | [4] -0.056 | Nexturastat A -0.002 | vemurafenib 0.003 | [5] 0.018 | [6] -0.029 | givinostat -0.007 | barasertib 0.031

CDK5RAP1 (UniProt Q96SZ6)
inactive: [1] 0.014 | [2] -0.04 | [3] 0.002 | [4] 0.05 | Nexturastat A -0.065 | vemurafenib -0.007 | [5] -0.035 | [6] 0.066 | givinostat -0.166 | barasertib -0.005

CDK16 isoform 2 (UniProt Q00536)
inactive: [1] 0.003 | [2] -0.017 | [3] 0.028 | [4] 0.021 | Nexturastat A -0.052 | vemurafenib -0.072 | [5] 0.027 | [6] -0.101 | givinostat -0.043 | barasertib -0.023

CSK (UniProt P41240)
inactive: [2] -0.091 | [3] -0.01 | [4] 0.019 | Nexturastat A -0.046 | vemurafenib 0.072 | [5] 0.054 | [6] 0.034 | givinostat 0.035 | barasertib 0.004
active: [1] 0.325

CHCHD1 (UniProt Q96BP2)
inactive: [1] -0.02 | [2] -0.119 | [3] 0.279 | [4] 0.008 | Nexturastat A 0.141 | vemurafenib -0.044 | [5] 0.024 | [6] -0.747 | givinostat 0.013 | barasertib -0.105

CDC42BPB (UniProt Q9Y5S2)
inactive: [1] -0.073 | [2] -0.07 | [3] -0.034 | [4] -0.072 | Nexturastat A 0.052 | vemurafenib -0.046 | [5] -0.034 | [6] 0.079 | givinostat -0.096 | barasertib -0.087

CASP8 isoform 9 (UniProt Q14790)
UniProt Q14790, sequence (Q14790 whole entry, looked up): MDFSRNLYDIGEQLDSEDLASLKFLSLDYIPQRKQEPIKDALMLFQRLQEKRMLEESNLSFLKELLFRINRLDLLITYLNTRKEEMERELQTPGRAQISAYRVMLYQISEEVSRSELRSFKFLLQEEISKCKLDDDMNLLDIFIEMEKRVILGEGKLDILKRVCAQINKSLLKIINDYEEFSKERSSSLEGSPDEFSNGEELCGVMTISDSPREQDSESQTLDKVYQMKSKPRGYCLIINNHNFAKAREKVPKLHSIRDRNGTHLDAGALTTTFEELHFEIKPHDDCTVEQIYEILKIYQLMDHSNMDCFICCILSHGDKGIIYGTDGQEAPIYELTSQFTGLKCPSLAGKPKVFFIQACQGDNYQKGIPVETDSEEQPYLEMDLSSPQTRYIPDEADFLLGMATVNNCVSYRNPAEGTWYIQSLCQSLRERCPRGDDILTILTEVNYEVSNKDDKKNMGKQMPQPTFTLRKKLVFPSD
inactive: [1] -0.054 | [2] -0.092 | [3] 0.017 | [4] -0.049 | Nexturastat A 0.064 | vemurafenib 0 | [5] 0.177 | [6] 0.114 | givinostat 0.115 | barasertib 0

COPS4 (UniProt Q9BT78)
UniProt Q9BT78, sequence (Q9BT78 whole entry, looked up): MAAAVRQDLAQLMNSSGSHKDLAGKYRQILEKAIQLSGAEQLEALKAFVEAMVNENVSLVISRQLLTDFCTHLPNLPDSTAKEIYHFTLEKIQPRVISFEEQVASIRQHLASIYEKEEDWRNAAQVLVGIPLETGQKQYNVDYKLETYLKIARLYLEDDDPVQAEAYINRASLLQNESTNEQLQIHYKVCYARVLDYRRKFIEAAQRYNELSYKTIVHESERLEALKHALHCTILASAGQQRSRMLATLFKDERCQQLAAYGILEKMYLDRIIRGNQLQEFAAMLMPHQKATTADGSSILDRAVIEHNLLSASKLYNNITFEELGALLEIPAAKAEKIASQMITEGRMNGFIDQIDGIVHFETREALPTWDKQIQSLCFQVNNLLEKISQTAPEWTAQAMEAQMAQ
inactive: [1] -0.001 | [2] -0.019 | [3] 0.019 | [4] 0.033 | Nexturastat A -0.062 | vemurafenib 0.049 | [5] 0.071 | [6] -0.037 | givinostat -0.025 | barasertib -0.002

CPSF6 isoform 2 (UniProt Q16630)
UniProt Q16630, sequence (Q16630 whole entry, looked up): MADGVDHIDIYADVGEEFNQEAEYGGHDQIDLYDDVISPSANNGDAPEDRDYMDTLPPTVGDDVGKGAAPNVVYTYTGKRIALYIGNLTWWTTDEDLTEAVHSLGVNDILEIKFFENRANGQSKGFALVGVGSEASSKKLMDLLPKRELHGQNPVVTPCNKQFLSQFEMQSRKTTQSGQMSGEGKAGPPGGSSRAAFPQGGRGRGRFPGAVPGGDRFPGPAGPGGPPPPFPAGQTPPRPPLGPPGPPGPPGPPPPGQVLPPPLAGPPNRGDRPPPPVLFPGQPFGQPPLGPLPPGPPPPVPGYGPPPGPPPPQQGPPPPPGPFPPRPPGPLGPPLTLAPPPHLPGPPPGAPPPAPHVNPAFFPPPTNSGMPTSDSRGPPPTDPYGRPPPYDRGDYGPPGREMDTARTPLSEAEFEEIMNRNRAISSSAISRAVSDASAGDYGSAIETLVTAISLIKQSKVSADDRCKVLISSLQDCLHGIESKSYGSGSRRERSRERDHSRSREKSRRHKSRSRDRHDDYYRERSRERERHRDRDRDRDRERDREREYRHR
inactive: [1] 0.054 | [2] 0.02 | [3] -0.027 | [4] 0.02 | Nexturastat A -0.042 | vemurafenib 0.001 | [5] -0.069 | [6] 0.035 | givinostat 0.048 | barasertib -0.042

CLPTM1L (UniProt Q96KA5)
inactive: [1] -0.014 | [2] 0.01 | [3] 0.03 | [4] 0.022 | Nexturastat A -0.032 | vemurafenib 0.045 | [5] 0.016 | [6] -0.015 | givinostat 0.009 | barasertib 0.021

CLCN7 (UniProt P51798)
inactive: [1] 0.027 | [2] -0.026 | [3] 0.029 | [4] 0.006 | Nexturastat A -0.07 | vemurafenib 0.001 | [5] 0.038 | [6] -0.068 | givinostat -0.007 | barasertib -0.015
